Among the data in PubChem BioAssay (NCATS) are Potency, outcome and max response values, retold here.

Several values for one entry are separate records, joined by “and”; a condition that tells them apart may be missing. Equal entries are not always repeated. Inconclusive results are not listed. Activity calls are given as the source filed them. Unless noted, calls come from the whole dose curve; as a rule, active = well fitted curve in the direction sought with a large enough effect; inconclusive = small, poorly fitted or top-dose-only effect, or another doubt; inactive = no such curve, though single readings can be large; an effect the other way counts as inactive or inconclusive. A value given as a limit tells only on which side of the number the result lay.

Assay [1] in a line: Cell Viability - Jurkat (AID 426;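 active = dose-dependent loss of cell ATP signal giving a full or clear fitted curve, ranked by lower potency value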; note: potency is the fitted concentration of half-maximal effect). The note with it: qHTS. A digest of the protocol: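 Cytotoxicity was scored as loss of cellular ATP, measured by luciferase-based luminescence, in Jurkat clone E6-1 cells after 40 h compound treatment; tamoxifen and doxorubicin served as positive controls.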
On the technique in general: qHTS replaces the single test concentration by a dilution series.

Assay [2] can be described thus: Cell Viability - Hek293 (AID 427;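 active = compounds whose dose-response curve shows a full or clear partial loss of cell viability, called from curve shape rather than a numeric limit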;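 note: potency is the fitted concentration of half-maximal effect; cells exposed to compound for 40 hours at 37 °C before reading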). The conditions noted are these: qHTS. A digest of the protocol:
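HEK293 cells in complete medium were exposed to compound for 40 hr at 37 °C, then cellular ATP was read by CellTiter-Glo luminescence. Data were normalized to DMSO (basal) and 100 uM tamoxifen (100% inhibition), and AC50 came from Hill fits.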

Assay [3] can be described thus: Cell Viability - HepG2 (AID 433; calls by dose curve; note: potency is the fitted concentration of half-maximal effect). The conditions noted are these: qHTS. A digest of the protocol:
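Cytotoxicity is scored as loss of intracellular ATP in HepG2 cells exposed to compounds for 40 h. Concentration-response curves, normalized to DMSO and 100 uM tamoxifen, give AC50 values.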

Assay [4] in a line: Cell Viability - HUV-EC-C (AID 542). Note: % is set by controls: 0 for no effect and ±100 for the full control effect; nearly all actives have a fitted effect of over 35% in size. The conditions noted are these: HUV-EC-C endothelial cell viability, qHTS; series mostly up to 92.2 µM. Put shortly:
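Concentration-dependent ATP loss in HUV-EC-C cells is the measure. Exposure lasts 40 hr at 37 °C; luminescence follows CellTiter-Glo addition, and Hill fits give AC50.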

A short description of assay [5]: Cell Viability - H-4-II-E (AID 543). Note: % is set by controls: 0 for no effect and ±100 for the full control effect; nearly all actives have a fitted effect of over 35% in size. The conditions noted are these: H-4-II-E rat hepatoma viability; series mostly up to 92.2 µM. Put shortly: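 AC50 from Hill-modelled qHTS concentration-response curves. H-4-II-E rat hepatoma cells in complete medium, 40 hr exposure at 37 °C, viability by CellTiter-Glo ATP luminescence.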
Assay [6] is described as follows: Cell Viability - SH-SY5Y (AID 544). Note: nearly all actives have a fitted effect of over 55% in size. The note with it: SH-SY5Y neuroblastoma cell viability; series mostly up to 92.2 µM. A digest of the protocol: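 Quantitative HTS in SH-SY5Y neuroblastoma cells, 40 hr treatment at 37 °C, ATP content by luciferase luminescence; AC50 from Hill fits.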
The nature of assay [7]: Cellular Toxicity (caspase-3) SHSY5Y (AID 657). The conditions noted are these: SH-SY5Y caspase-3 activation, DMSO zero, 10 µM staurosporine = 100%; series mostly up to 91.7 µM. Put shortly: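 Cells plated and incubated 5 h at 37 °C, dosed over a concentration range, incubated 16 h, then given Caspase-Glo 3/7 reagent for 1 h at room temperature before luminescence reading. Staurosporine (10 uM) defined full stimulation.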

Assay [8] can be described thus: Cellular Toxicity (caspase-3) SK-N-SH (AID 661). The conditions noted are these: SK-N-SH caspase-3 activation, qHTS, DMSO as zero, staurosporine as full; series mostly up to 91.7 µM. Put shortly: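 Apoptosis readout in SK-N-SH neuroblastoma: Caspase-Glo 3/7 luminescence following 16 hr treatment in complete culture medium. Normalization used DMSO and 10 uM staurosporine controls.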

Assay [9] is described as follows: Cellular Toxicity (caspase-3) H-4-II-E (AID 663).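 Note: cells exposed to compound for 16 hr before readout.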 The conditions noted are these: H-4-II-E rat hepatoma; Potency: caspase-3 activation; series mostly up to 92.2 µM. Put shortly: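 H-4-II-E rat hepatoma, 1500 cells/well, 5 hr settle at 37 °C; compound 16 hr, 37 °C, complete medium; Caspase-Glo 3/7, 20 min RT; luminescence. DMSO = 0%, 100 uM tamoxifen = 100%; Hill-equation AC50.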

Assay [10] in a line: Cellular Toxicity (caspase-3) N2a (AID 665).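 Note: compound exposure lasted 16 h at 37 °C before readout.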 The note with it: N2a cells, luminescence, normalized: DMSO 0%, 10 µM staurosporine 100%; series mostly up to 92.2 µM. Put shortly:
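Concentration-response qHTS: compound-induced caspase-3/7 luminescence in N2a cells (16 h, 37 °C), relative to DMSO and 10 uM staurosporine controls; AC50 obtained using the standard Hill equation.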

The nature of assay [11]: Cellular Toxicity (caspase-3) NIH 3T3 (AID 666).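 Note: caspase signal read after 16 h compound exposure; 0% = DMSO basal and 100% = 100 µM tamoxifen stimulation.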 The note with it: NIH 3T3 caspase-3 activation, apoptosis/toxicity, 0% DMSO, 100% is 100 µM tamoxifen; series mostly up to 92.2 µM. A digest of the protocol: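 Activity: caspase-3/7 induction, NIH 3T3 cells, 16 hr treatment at 37°C, luminescent Caspase-Glo detection; AC50 via Hill equation.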
Assay [12] is described as follows: MultiTox-Fluor Cytotoxicity Assay - LYMP1-001 - Dead Cells (AID 946).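 Note: 0% = DMSO and 100% = tetraoctylammonium bromide.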 The note with it: LYMP1-001 lymphoblastoid cells, dead-cell protease fluorescence; series mostly up to 92.2 µM. A digest of the protocol: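 LYMP1-001 lymphoblastoid cells (2500/well) treated 16 h at 37 C. Dead-cell protease cleavage of bis-AAF-R110 read at Ex/Em 485/520. Normalized to DMSO and 15 uM tetraoctylammonium bromide; AC50 from Hill fits.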

A short description of assay [13]: Cell Viability - LYMP1-002 - Assay at 16 hr (AID 948).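 Note: 0% = DMSO alone and full effect = 92 µM tetraoctylammonium bromide.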 The conditions noted are these: LYMP1-002 lymphoblastoid cell viability; series mostly up to 92.2 µM. A digest of the protocol:
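Acute cytotoxicity is scored as a concentration-dependent fall in intracellular ATP in a human lymphoblastoid line (LYMP1-002) after 16 hr compound exposure at 37 C, measured by luciferase luminescence.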

Assay [14] can be described thus: MultiTox-Fluor Cytotoxicity Assay - LYMP1-002 - Live Cells (AID 955). Note: % is set by controls: 0 for no effect and ±100 for the full control effect. The conditions noted are these: LYMP1-002 lymphoblastoid live-cell protease fluorescence viability; series mostly up to 46.1 µM. A digest of the protocol: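 In this qHTS viability format, lymphoblastoid cells (LYMP1-002, human) received compound for 16 hr at 37 C. Fluorogenic GF-AFC cleavage by viable cells was detected at 405/510 nm after 1 h at room temperature.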

Assay [15] is described as follows: MultiTox-Fluor Cytotoxicity Assay - LYMP1-003 - Dead Cells (AID 961).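 Note: 0% = DMSO and 100% = tetraoctylammonium bromide; nearly all actives have a fitted effect of over 70% in size.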 The note with it: LYMP1-003 lymphoblastoid cells, dead-cell protease fluorescence; series mostly up to 92.2 µM. Put shortly:
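LYMP1-003 human lymphoblastoid cells (2500/well) exposed to compound 16 h at 37 C in complete medium; dead-cell protease read with bis-AAF-R110 fluorescence (Ex/Em 485/520) after 60 min at room temperature. Normalized to DMSO and 15 uM tetraoctylammonium bromide; AC50 from Hill fit.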

Assay [16] is described as follows: Cell Viability - LYMP2-003 (AID 965).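 Note: cells exposed to compounds for 24 h before reading; 0% = DMSO only and full effect = 92 µM tetraoctylammonium bromide; nearly all actives have a fitted effect of over 50% in size.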 The note with it: LYMP2-003 lymphoblastoid cell viability; series mostly up to 92.2 µM. Put shortly:
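Acute cytotoxicity is scored as a concentration-dependent drop in intracellular ATP, measured by luciferase luminescence in human lymphoblastoid cells treated for 24 hours at 37 C. AC50 values derive from Hill-equation modelling.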

Assay [17] can be described thus: Cell Viability - LYMP2-020 (AID 986).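 Note: cells exposed to compound for 24 h at 37 °C; plate controls were DMSO only for no effect and tetraoctylammonium bromide at 92 µM for full effect; nearly all actives have a fitted effect of over 55% in size.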 The note with it: series mostly up to 92.2 µM. A digest of the protocol:
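Cells at 2500 per well receive a 24 hr compound exposure at 37 C. Viability is measured as ATP-dependent luciferase luminescence, with AC50 modeled from qHTS concentration-response curves.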

Assay [18] can be described thus: Cell Viability - LYMP2-022 (AID 987).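 Note: 0% = DMSO alone and full effect = tetraoctylammonium bromide at 92 µM; nearly all actives have a fitted effect of over 55% in size.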 The conditions noted are these: LYMP2-022 lymphoblastoid cell viability; series mostly up to 92.2 µM. A digest of the protocol: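 In this qHTS cytotoxicity screen, compound titrations were incubated 24 hr at 37 C with human lymphoblastoid cells in complete medium. Luciferase-based ATP luminescence provided the viability signal.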

A short description of assay [19]: Cell Viability - LYMP2-024 (AID 988).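 Note: plate controls were DMSO only for no effect and 92 µM tetraoctylammonium bromide for full effect; nearly all actives have a fitted effect of over 60% in size.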 The note with it: LYMP2-024 lymphoblastoid cell viability; series mostly up to 92.2 µM. A digest of the protocol: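 Cells at 2500 per well received compound for 24 hr after a 5 hr settling period. Viability was scored by CellTiter-Glo luminescence, with AC50 from Hill fits.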
Assay [20] is described as follows: qHTS assay for small molecule antagonists of retinoid X receptor alpha signaling (AID 588546).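 Note: cells stimulated with 9-cis-retinoic acid as agonist; % is set by controls: 0 for no effect and ±100 for the full control effect.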 The note with it: HEK293T RXRa-UAS-bla, beta-lactamase ratio, antagonist mode; measured here: W530 green channel, cytotoxicity proxy. Put shortly:
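Beta-lactamase reporter inhibition, read as CCF4 fluorescence ratio (ex 405, em 460/530 nm) after 2 h at RT. HEK293T UAS-bla cells, 2500/well, were stimulated with 9-cis-RA at 500 or 100 nM final alongside test compound for 18 h at 37 C.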

Take `O=C(O)c1ccc(O)cc1O`: the Potency in assay [1], in assay [2] and in assay [3] was > 92 µM (inactive) in each case. Further, the outcome in assay [4], in assay [7], in assay [8], in [10] and in assay [11] was inactive. For the same compound, the Potency entry in [5], in assay [6], in [9], in [12], in assay [13] and in [14] was “inactive” each time. In addition, the Potency result in assay [15], in assay [16], in assay [17], in assay [18] and in [19] was “inactive” each time. The max response in [20] is -5.6%.
In the case of `CCCN(CCC)C(=O)SCC`, the Potency in assay [1], in assay [2] and in assay [3] was > 92 µM (inactive) throughout. Further, the call in assay [4], in assay [7], in assay [8], in assay [10] and in assay [11] was inactive. The Potency entry in assay [5], in assay [6], in assay [9], in [12], in assay [13] and in assay [14] was “inactive” throughout. For the same compound, the Potency result in [15], in [16], in assay [17], in [18] and in assay [19] was “inactive” in each case. Further, in [20], the max response is -11.5% and -6.21%.
Turning to `c1ccc2c(c1)c1cccc3ccc4cccc2c4c31`, the Potency in assay [1], in assay [2] and in assay [3] was > 92 µM (inactive) each time. For the same compound, the compound was called inactive in assay [4], in assay [7], in assay [8], in [10] and in assay [11]. In addition, the Potency entry in [5], in assay [6], in assay [9], in assay [12], in assay [13] and in assay [14] was “inactive” throughout. The Potency result in assay [15], in assay [16], in assay [17], in assay [18] and in assay [19] was “inactive” each time. Also, in assay [20], the max response was -0.47% and 10%.
Turning to `Cc1cccc([N+](=O)[O-])c1C`, the Potency in assay [1], in assay [2] and in assay [3] was > 92 µM (inactive) in each case. The compound was called inactive in [4], in assay [7], in [8], in [10] and in assay [11]. The Potency result in [5], in assay [6], in assay [9], in assay [12], in assay [13] and in [14] was “inactive” in each case. Besides, the Potency entry in assay [15], in assay [16], in assay [17], in assay [18] and in assay [19] was “inactive” throughout. In addition, the max response in assay [20] is -3.46% and -5.25%.
`C=Cc1ccccc1Cl`: the Potency in assay [1], in assay [2] and in assay [3] was > 92 µM (inactive) each time. Moreover, the result in [4], in [7], in assay [8], in assay [10] and in assay [11] was inactive. Further, the Potency result in assay [5], in assay [6], in assay [9], in [12], in assay [13] and in [14] was “inactive” each time. In addition, the Potency entry in [15], in assay [16], in [17], in assay [18] and in assay [19] was “inactive” each time. In addition, the max response in assay [20] was -3.63%.
